In PubChem BioAssay AID1159580 (chemical genetic matrix, 2015):
About 2,000 (36%) of roughly 5,500 compounds were called active. Inconclusive results (about 18%) are left out. No stated cut-off is given here; in the data, active means normalized growth mostly below about 0.91 (no sharp cut-off); inconclusive means no clear call, values can overlap the other calls; inactive means mostly above about 0.92. The list shows a part of the results.

Experiment: chemical genetic growth profiling, strain panel (AID 1159580);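 further: tested at 20 µM; growth read once vehicle control cultures reached saturation at 30 °C; 1 = growth at the plate median or of vehicle wells; lower values mean less growth of the strain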
Settings: S. cerevisiae deletion strains, growth OD

Measured: normalized growth

CC(=O)O[C@@H]1CC[C@]2(C)C3CC[C@]4(C)C(=O)CCC4C3CC[C@H]2C1 (stereo partly specified)
active: locus YBR009C, strain hhf1, active compounds read low 0.866 | locus YDL035C, strain GPR1, active compounds read low 0.85 | locus YDR162C, strain NBP2, active compounds read low 0.661 | locus YDR502C, strain sam2, active compounds read low 0.883 | locus YGR135W, strain pre9, active compounds read low 0.876 | locus YIL066C, strain RNR3, active compounds read low 0.852 | locus YLR262C, strain YPT6 (second series), active compounds read low 0.725 | locus YLR320W, strain mms22, active compounds read low 0.868 | locus YML032C, strain rad52, active compounds read low 0.885 | locus YMR205C, strain PFK2, active compounds read low 0.867 | locus YNL307C, strain MCK1, active compounds read low 0.848 | locus YNR052C, strain pop2, active compounds read low 0.877 | locus YOL147C, strain pex11, active compounds read low 0.865 | locus YOR001W, strain rrp6, active compounds read low 0.891 | locus YOR184W, strain ser1, active compounds read low 0.713 | locus YOR270C, strain vph1, active compounds read low 0.72
inactive: locus YAL021C, strain ccr4, active compounds read low 0.944 | locus YAL026C, strain drs2, active compounds read low 0.967 | locus YAL030W, strain snc1, active compounds read low 1.01 | locus YBL061C, strain skt5, active compounds read low 0.988 | locus YBR021W, strain FUR4, active compounds read low 0.861 | locus YBR023C, strain chs3, active compounds read low 0.98 | locus YBR171W, strain sec66, active compounds read low 0.97 | locus YBR229C, strain ROT2, active compounds read low 0.934 | locus YBR231C, strain swc5, active compounds read low 1.01 | locus YBR279W, strain paf1, active compounds read low 1 | locus YCL011C, strain gbp2, active compounds read low 0.973 | locus YCL016C, strain dcc1, active compounds read low 1.02 | locus YCL029C, strain bik1, active compounds read low 0.987 | locus YCL061C, strain MRC1, active compounds read low 0.979 | locus YCL069W, strain vba3, active compounds read low 0.96 | locus YCR088W, strain abp1, active compounds read low 0.984 | locus YDL005C, strain med2, active compounds read low 1 | locus YDL040C, strain nat1, active compounds read low 0.982 | locus YDL074C, strain BRE1, active compounds read low 0.867 | locus YDL101C, strain DUN1, active compounds read low 0.964 | locus YDL185W, strain tfp1, active compounds read low 0.981 | locus YDL192W, strain arf1, active compounds read low 0.937 | locus YDR001C, strain nth1, active compounds read low 0.997 | locus YDR069C, strain doa4, active compounds read low 0.969 | locus YDR101C, strain arx1, active compounds read low 0.995 | locus YDR137W, strain rgp1, active compounds read low 0.876 | locus YDR150W, strain NUM1, active compounds read low 0.992 | locus YDR159W, strain sac3, active compounds read low 0.931 | locus YDR195W, strain ref2 1.07 | locus YDR297W, strain sur2, active compounds read low 1.01 | locus YDR318W, strain mcm21, active compounds read low 0.942 | locus YDR334W, strain swr1, active compounds read low 0.972 | locus YDR335W, strain msn5, active compounds read low 0.995 | locus YDR388W, active compounds read low 0.939 | locus YDR392W, strain spt3, active compounds read low 0.929 | locus YEL003W, strain gim4, active compounds read low 0.965 | locus YEL037C, strain rad23, active compounds read low 0.985 | locus YEL061C, strain CIN8 (second series), active compounds read low 0.988 | locus YEL061C, strain CIN8, active compounds read low 0.983 | locus YER015W, strain faa2, active compounds read low 0.996 | locus YER016W, strain bim1, active compounds read low 1.03 | locus YER110C, active compounds read low 0.996 | locus YER111C, strain swi4, active compounds read low 0.986 | locus YER155C, strain BEM2 (second series), active compounds read low 0.992 | locus YER155C, strain BEM2, active compounds read low 1.01 | locus YER167W, strain BCK2, active compounds read low 0.947 | locus YFR010W, strain ubp6, active compounds read low 0.972 | locus YGL078C, strain dbp3, active compounds read low 0.948 | locus YGL086W, strain mad1, active compounds read low 0.987 | locus YGL167C, strain pmr1, active compounds read low 0.999 | locus YGL173C, strain kem1, active compounds read low 0.953 | locus YGL227W, strain vid30, active compounds read low 0.989 | locus YGL240W, strain doc1, active compounds read low 0.985 | locus YGL248W, strain PDE1, active compounds read low 0.959 | locus YGL253W, strain hxk2, active compounds read low 0.966 | locus YGR252W, strain gcn5, active compounds read low 0.83 | locus YHR013C, strain ard1, active compounds read low 1.05 | locus YHR027C, strain rpn1, active compounds read low 0.977 | locus YHR030C, strain SLT2, active compounds read low 0.999 | locus YHR079C, strain IRE1 (second series), active compounds read low 0.987 | locus YHR094C, strain hxt1, active compounds read low 0.978 | locus YHR129C, strain ARP1, active compounds read low 0.974 | locus YHR142W, strain chs7, active compounds read low 0.943 | locus YHR200W, strain rpn10, active compounds read low 0.978 | locus YIL073C, strain SPO22, active compounds read low 0.872 | locus YIL125W, strain kgd1, active compounds read low 0.981 | locus YIR030C, strain dcg1, active compounds read low 0.967 | locus YJL092W, strain hpr5, active compounds read low 0.986 | locus YJL095W, strain BCK1 (second series), active compounds read low 0.949 | locus YJL095W, strain BCK1, active compounds read low 0.828 | locus YJL115W, strain asf1, active compounds read low 0.991 | locus YJL129C, strain trk1, active compounds read low 0.942 | locus YJL134W, strain LCB3, active compounds read low 0.951 | locus YJL154C, strain vps35, active compounds read low 0.988 | locus YJL164C, strain tpk1, active compounds read low 0.949 | locus YJL166W, strain qcr8, active compounds read low 0.922 | locus YJL168C, strain set2, active compounds read low 0.995 | locus YJL187C, strain SWE1 (second series), active compounds read low 0.955 | locus YJR043C, strain POL32, active compounds read low 0.962 | locus YJR075W, strain HOC1, active compounds read low 0.982 | locus YKL009W, strain mrt4, active compounds read low 0.941 | locus YKL068W, active compounds read low 0.979 | locus YKL085W, strain MDH1 (second series), active compounds read low 0.954 | locus YKL085W, strain MDH1, active compounds read low 0.954 | locus YKL160W, strain elf1, active compounds read low 1.03 | locus YKL190W, strain CNB1, active compounds read low 0.973 | locus YKR001C, strain vps1, active compounds read low 0.984 | locus YKR026C, strain gcn3, active compounds read low 0.982 | locus YKR091W, strain srl3, active compounds read low 0.989 | locus YLL001W, strain dnm1, active compounds read low 0.974 | locus YLL026W, active compounds read low 0.999 | locus YLL041C, strain sdh2, active compounds read low 0.986 | locus YLR027C, strain aat2, active compounds read low 0.962 | locus YLR039C, strain RIC1, active compounds read low 0.772 | locus YLR058C, strain SHM2, active compounds read low 0.96 | locus YLR102C, strain apc9, active compounds read low 0.991 | locus YLR221C, strain rsa3, active compounds read low 0.91 | locus YLR258W, strain gsy2, active compounds read low 0.974 | locus YLR262C, strain YPT6, active compounds read low 0.672 | locus YLR268W, strain sec22, active compounds read low 0.979 | locus YLR330W, strain CHS5, active compounds read low 0.933 | locus YLR342W, strain FKS1 (second series), active compounds read low 0.804 | locus YLR342W, strain FKS1, active compounds read low 0.962 | locus YLR357W, strain rsc2, active compounds read low 1.02 | locus YLR370C, strain arc18, active compounds read low 1.02 | locus YLR371W, strain rom2, active compounds read low 0.992 | locus YLR384C, strain iki3, active compounds read low 1.02 | locus YLR418C, strain cdc73, active compounds read low 0.843 | locus YML016C, strain PPZ1, active compounds read low 0.969 | locus YML120C, strain ndi1, active compounds read low 0.943 | locus YML124C, strain tub3, active compounds read low 1 | locus YMR058W, strain fet3, active compounds read low 0.95 | locus YMR078C, strain ctf18, active compounds read low 1 | locus YMR125W, strain sto1, active compounds read low 1 | locus YMR129W, active compounds read low 1 | locus YMR223W, strain ubp8, active compounds read low 0.916 | locus YMR231W, strain pep5, active compounds read low 0.993 | locus YMR307W, strain GAS1, active compounds read low 0.797 | locus YNL067W, strain RPL9B, active compounds read low 1 | locus YNL071W, strain lat1, active compounds read low 0.949 | locus YNL209W, strain ssb2, active compounds read low 0.989 | locus YNL233W, strain BNI4, active compounds read low 0.941 | locus YNL248C, strain rpa49, active compounds read low 0.963 | locus YNL250W, strain rad50, active compounds read low 0.963 | locus YNL271C, strain bni1, active compounds read low 0.979 | locus YNL298W, strain CLA4, active compounds read low 0.913 | locus YNL322C, strain KRE1 (second series), active compounds read low 1.02 | locus YNR049C, strain mso1, active compounds read low 1.01 | locus YOL012C, strain htz1 1.51 | locus YOR061W, strain CKA2, active compounds read low 0.942 | locus YOR069W, strain VPS5, active compounds read low 0.977 | locus YOR070C, strain gyp1, active compounds read low 1 | locus YOR080W, strain dia2, active compounds read low 1.01 | locus YOR083W, strain WHI5, active compounds read low 0.975 | locus YOR106W, strain vam3, active compounds read low 0.978 | locus YOR136W, strain idh2, active compounds read low 0.998 | locus YOR144C, strain elg1, active compounds read low 1 | locus YOR265W, strain rbl2, active compounds read low 0.983 | locus YOR290C, strain snf2, active compounds read low 0.958 | locus YOR316C, strain cot1, active compounds read low 0.986 | locus YPL051W, strain arl3, active compounds read low 1 | locus YPL078C, strain atp4, active compounds read low 0.964 | locus YPL106C, strain sse1, active compounds read low 1.03 | locus YPL240C, strain hsp82, active compounds read low 0.99 | locus YPL241C, strain CIN2, active compounds read low 0.985 | locus YPR119W, strain clb2, active compounds read low 0.994 | locus YPR141C, strain kar3, active compounds read low 0.991 | locus YPR163C, strain tif3, active compounds read low 0.981 | locus YPR167C, strain met16, active compounds read low 0.942 | strain wtn01, active compounds read low 1.01
